Laboratory results from PubChem BioAssay.
Calls of active or inactive are those of the source.

Columns and labels:
[1] = tested on: Plasmodium falciparum Sir2 (PF13_0152, Sir2A); assay: Plasmodium falciparum Sir2A binding compounds – biochemical, small-molecule microarray, 635 nm fluorescence, primary screen (AID 1098); conditions: fluorescence 635 nm, higher = more signal;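 further: score merges spot fluorescence intensity with its signal-to-noise ratio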
[2] = probe aDKK1 binding to arrayed compounds – biochemical, biotinylated probe, 635/667 nm fluorescence, primary screen (AID 1099); conditions: small-molecule microarray, higher = more signal;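 further: score merges 667nm spot fluorescence with signal to noise across triplicate slides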
[3] = probe aCHRDL2 binding to arrayed compounds – biochemical, biotinylated probe, 635/667 nm fluorescence, primary screen (AID 1100); conditions: small-molecule microarray, higher = more signal
[4] = change in splice reporter luminescence, either direction, cell-based, HEK293, spliceosome inhibition project, primary screen (AID 1101); conditions: HEK293 splicing luciferase reporter, 24 h, higher = more signal, called active from +8 up or from −8 down;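 further: HEK293 cells carrying a splicing-competent luciferase reporter gene; test concentration not given here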
[5] = target: Fibroblast growth factor 10 (Homo sapiens) (UniProt O15520); assay: compounds binding fibroblast growth factor 10 – biochemical, small-molecule microarray, 635 nm fluorescence, primary screen (AID 1102); conditions: FGF10 binding, fluorescence 635 nm, higher = more signal
Sequence of Fibroblast growth factor 10 (Homo sapiens) (O15520 whole entry, looked up): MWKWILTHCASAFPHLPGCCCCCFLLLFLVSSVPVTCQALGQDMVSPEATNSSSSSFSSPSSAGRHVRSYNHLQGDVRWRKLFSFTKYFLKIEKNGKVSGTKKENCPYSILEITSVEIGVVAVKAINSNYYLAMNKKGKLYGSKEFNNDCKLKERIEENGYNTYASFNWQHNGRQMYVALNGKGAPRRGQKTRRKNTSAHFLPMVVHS

[6] = tested on: glycogen synthase kinase-3 (GSK3A per assay name; protocol says GSK3B); assay: compounds binding glycogen synthase kinase-3 – biochemical, small-molecule microarray, 635 nm fluorescence, GSK3A, primary screen (AID 1103); conditions: fluorescence 635 nm, higher = more signal; further: the record names both GSK3A and GSK3B
[7] = target: Epidermal growth factor receptor (Homo sapiens) (UniProt P00533); assay: compounds binding epidermal growth factor receptor – biochemical, small-molecule microarray, 635 nm fluorescence, primary screen (AID 1104); conditions: EGFR binding, higher = more signal;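 further: score merges 667 nm emission intensity with spot signal to noise over triplicate slides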
Sequence of Epidermal growth factor receptor (Homo sapiens) (P00533 whole entry, looked up): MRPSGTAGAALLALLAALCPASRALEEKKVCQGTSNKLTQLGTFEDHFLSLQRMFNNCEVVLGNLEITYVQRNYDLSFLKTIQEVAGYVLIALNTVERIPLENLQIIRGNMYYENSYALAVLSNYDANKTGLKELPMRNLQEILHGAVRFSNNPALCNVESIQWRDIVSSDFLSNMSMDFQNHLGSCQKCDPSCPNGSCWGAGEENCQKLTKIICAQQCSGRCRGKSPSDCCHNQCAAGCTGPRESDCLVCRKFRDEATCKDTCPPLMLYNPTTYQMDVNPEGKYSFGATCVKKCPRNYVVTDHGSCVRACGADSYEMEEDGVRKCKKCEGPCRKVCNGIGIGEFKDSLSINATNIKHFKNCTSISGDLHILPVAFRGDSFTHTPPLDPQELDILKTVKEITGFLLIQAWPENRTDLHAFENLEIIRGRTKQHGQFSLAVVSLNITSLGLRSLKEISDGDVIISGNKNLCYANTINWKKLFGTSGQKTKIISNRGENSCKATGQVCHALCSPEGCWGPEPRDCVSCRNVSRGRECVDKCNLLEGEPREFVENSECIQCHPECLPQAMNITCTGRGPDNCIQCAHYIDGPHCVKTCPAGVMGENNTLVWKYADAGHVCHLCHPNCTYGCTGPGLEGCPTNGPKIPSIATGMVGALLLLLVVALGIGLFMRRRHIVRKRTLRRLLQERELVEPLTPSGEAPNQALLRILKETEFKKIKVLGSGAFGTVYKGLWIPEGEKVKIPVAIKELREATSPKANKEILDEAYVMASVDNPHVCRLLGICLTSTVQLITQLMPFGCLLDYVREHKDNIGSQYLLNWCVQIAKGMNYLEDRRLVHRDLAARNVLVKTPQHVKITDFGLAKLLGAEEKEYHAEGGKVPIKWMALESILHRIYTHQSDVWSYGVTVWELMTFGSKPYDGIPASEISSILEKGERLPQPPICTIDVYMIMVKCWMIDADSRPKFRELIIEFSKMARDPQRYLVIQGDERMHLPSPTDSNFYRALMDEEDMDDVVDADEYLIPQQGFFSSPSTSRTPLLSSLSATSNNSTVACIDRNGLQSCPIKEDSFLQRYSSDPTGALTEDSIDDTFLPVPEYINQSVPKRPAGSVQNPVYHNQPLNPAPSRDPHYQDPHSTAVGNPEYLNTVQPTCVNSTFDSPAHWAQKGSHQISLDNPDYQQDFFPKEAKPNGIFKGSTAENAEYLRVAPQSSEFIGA

[8] = target: Follistatin-related protein 3 (Homo sapiens) (UniProt O95633); assay: compounds binding follistatin-related protein 3 – biochemical, small-molecule microarray, 635 nm fluorescence, primary screen (AID 1105); conditions: FSTL3 binding, higher = more signal;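 further: score merges emission near 667 nm and signal to noise per printed spot across three slides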
Sequence of Follistatin-related protein 3 (Homo sapiens) (O95633 whole entry, looked up): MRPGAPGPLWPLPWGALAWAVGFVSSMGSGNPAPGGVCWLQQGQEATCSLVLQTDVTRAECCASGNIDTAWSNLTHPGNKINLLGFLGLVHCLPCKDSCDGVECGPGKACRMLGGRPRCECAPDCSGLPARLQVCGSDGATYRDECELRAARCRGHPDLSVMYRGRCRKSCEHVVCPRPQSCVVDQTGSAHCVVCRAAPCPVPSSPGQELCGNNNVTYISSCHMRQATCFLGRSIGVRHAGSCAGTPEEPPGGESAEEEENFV

[9] = target: Dickkopf-related protein 1 (Homo sapiens) (UniProt O94907); assay: small molecules binding DKK1 protein – biochemical, small-molecule microarray, 635 nm fluorescence scan, primary screen (AID 1106); conditions: higher = more signal;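 further: score merges emission near 667 nm with signal to noise over three replicate slides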
Sequence of Dickkopf-related protein 1 (Homo sapiens) (O94907 whole entry, looked up): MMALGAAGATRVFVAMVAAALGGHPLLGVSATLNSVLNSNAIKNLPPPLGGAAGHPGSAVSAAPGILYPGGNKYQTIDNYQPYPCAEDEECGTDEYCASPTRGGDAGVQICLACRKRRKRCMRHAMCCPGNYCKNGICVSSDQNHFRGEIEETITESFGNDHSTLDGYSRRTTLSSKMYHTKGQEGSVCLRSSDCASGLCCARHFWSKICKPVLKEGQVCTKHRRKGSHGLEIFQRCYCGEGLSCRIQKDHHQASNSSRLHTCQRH

[10] = tested on: Inhibin beta A chain (activin A); assay: small molecules binding activin A – biochemical, small-molecule microarray, 635 nm fluorescence scan, primary screen (AID 1107); conditions: INHBA, higher = more signal;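 further: mouse activin A protein probed at 4.33 µg/mL on printed slides; score merges bound-protein fluorescence near 667 nm with spot signal-to-noise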
[11] = tested on: Human papillomavirus type 1a protein E7 (residues 44-93); assay: small molecules binding HPV E7 44-93 – biochemical, small-molecule microarray, residues 44-93, 635 nm fluorescence, primary screen (AID 1108); conditions: fluorescence 635 nm, higher = more signal;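 further: E7 fragment applied at 1 µg/mL in TBST for 1 h at 4 C; score combines spot fluorescence with its signal to noise ratio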
[12] = hepatitis C replication reporter changes, two-sided – Huh7 cells, luciferase reporter, HCV replication inhibitor project, primary screen (AID 1109); conditions: Huh7 HCV replicon luciferase reporter, 48 h; higher = more signal;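 further: huh7 hepatoma cells harbouring a luciferase neomycin HCV replicon reporter; luciferase luminescence as measure of HCV replicon replication; test concentration not given here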
[13] = target: Left-right determination factor 2 (Homo sapiens) (UniProt O00292); assay: small molecules binding LEFTY2 protein – biochemical, small-molecule microarray, 635 nm fluorescence scan, primary screen (AID 1110); conditions: higher = more signal
Sequence of Left-right determination factor 2 (Homo sapiens) (O00292 whole entry, looked up): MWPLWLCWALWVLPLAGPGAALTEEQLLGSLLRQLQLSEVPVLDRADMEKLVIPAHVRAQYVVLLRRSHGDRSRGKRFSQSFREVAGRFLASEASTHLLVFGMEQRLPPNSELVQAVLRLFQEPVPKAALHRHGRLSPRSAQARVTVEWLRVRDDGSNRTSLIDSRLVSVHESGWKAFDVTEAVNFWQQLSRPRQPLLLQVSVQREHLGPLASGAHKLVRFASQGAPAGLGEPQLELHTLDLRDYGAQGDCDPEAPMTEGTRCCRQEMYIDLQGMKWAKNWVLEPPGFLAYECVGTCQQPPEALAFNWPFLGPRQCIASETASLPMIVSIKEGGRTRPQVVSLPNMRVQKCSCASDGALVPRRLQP

[14] = target: Calmodulin-1 (Homo sapiens) (UniProt P0DP23); assay: small molecules binding calmodulin-1 with EGTA – biochemical, small-molecule microarray, Cy5-labelled CALM1, profiling panel (AID 1111); conditions: Cy5-CALM1 binding fluorescence, higher = more signal;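 further: labelled calmodulin applied in Tris saline Tween buffer holding calcium plus EGTA and DTT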
[15] = target: Calmodulin-1 (Homo sapiens) (UniProt P0DP23); assay: small molecules binding Ca-loaded calmodulin-1 – biochemical, small-molecule microarray, Cy5-labelled CALM1, plus calcium, artefact control for SMM control-protein annotation, profiling panel (AID 1112); conditions: Cy5-CALM1 binding fluorescence, higher = more signal;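 further: score merges spot fluorescence with signal to noise from triplicate slides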
[16] = probe aWnt5a binding to arrayed compounds – biochemical, biotinylated probe, 635/667 nm fluorescence, primary screen (AID 1113); conditions: small-molecule microarray, higher = more signal;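 further: score merges 667 nm fluorescence intensity with signal-to-noise per printed feature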
[17] = probe aShh binding to arrayed compounds – biochemical, biotinylated probe, 635/667 nm fluorescence, primary screen (AID 1114); conditions: small-molecule microarray, higher = more signal;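 further: probe is biotin-labelled aShh protein from a stem cell growth factor screen; measures binding of labelled protein to compounds printed on the slide; score merges feature fluorescence at 667 nm with signal-to-noise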
[18] = probe aNog binding to arrayed compounds – biochemical, biotinylated probe, 635/667 nm fluorescence, primary screen (AID 1115); conditions: small-molecule microarray, higher = more signal;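 further: probe is biotinylated aNog protein used at 0.15 µg/mL for 1 h at 4 C; z-score combines 667 nm fluorescence of each spot with its signal to noise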
[19] = target: Torsin-1A-interacting protein 1 (Homo sapiens) (UniProt Q5JTV8); assay: compound microarray binding of lysate hLAP1 – cell lysate, small-molecule microarray, COS7 lysate, 635/667 nm fluorescence, primary screen (AID 1116); conditions: 635 nm fluorescence, higher = more signal
Sequence of Torsin-1A-interacting protein 1 (Homo sapiens) (Q5JTV8 whole entry, looked up): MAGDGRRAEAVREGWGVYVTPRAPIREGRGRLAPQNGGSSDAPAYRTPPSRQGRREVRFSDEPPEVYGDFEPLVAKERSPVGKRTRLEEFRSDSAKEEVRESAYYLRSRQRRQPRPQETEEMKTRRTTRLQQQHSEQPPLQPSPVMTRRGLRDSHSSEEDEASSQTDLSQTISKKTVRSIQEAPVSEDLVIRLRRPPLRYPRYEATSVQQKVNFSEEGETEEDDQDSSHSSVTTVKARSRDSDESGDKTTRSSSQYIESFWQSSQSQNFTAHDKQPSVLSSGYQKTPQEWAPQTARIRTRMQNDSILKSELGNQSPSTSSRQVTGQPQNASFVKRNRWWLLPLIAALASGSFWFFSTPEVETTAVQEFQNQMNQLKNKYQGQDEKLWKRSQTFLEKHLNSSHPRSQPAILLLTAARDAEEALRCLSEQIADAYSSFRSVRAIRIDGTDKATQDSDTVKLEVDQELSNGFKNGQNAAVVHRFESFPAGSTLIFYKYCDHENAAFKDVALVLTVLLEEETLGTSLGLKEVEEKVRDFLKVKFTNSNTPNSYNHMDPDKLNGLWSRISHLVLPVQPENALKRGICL

[20] = target: Alpha-bungarotoxin (Bungarus multicinctus) (UniProt P60615); assay: compounds binding labelled alpha-BTX control protein – biochemical, small-molecule microarray, Alexa647 label, 635/667 nm fluorescence, artefact control for SMM control protein annotation, profiling panel (AID 1117); conditions: alpha-BTX-A647 binding fluorescence, higher = more signal
Sequence of Alpha-bungarotoxin (Bungarus multicinctus) (P60615 whole entry, looked up): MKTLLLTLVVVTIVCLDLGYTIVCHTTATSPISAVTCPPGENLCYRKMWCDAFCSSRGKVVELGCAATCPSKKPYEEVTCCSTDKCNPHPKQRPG

SMILES	composite z-score [1]	composite z-score [2]	composite z-score [3]	z-score [4]	composite z-score [5]	composite z-score [6]	composite z-score [7]	composite z-score [8]	composite z-score [9]	composite z-score [10]	composite z-score [11]	z-score [12]	composite z-score [13]	composite z-score [14]	composite z-score [15]	composite z-score [16]	composite z-score [17]	composite z-score [18]	composite z-score [19]	composite z-score [20]
COCCCNC(=O)[C@@]1(Sc2ccc(C)cc2)CC(=O)N(Cc2ccccc2)[C@@H]1c1ccc(CO)cc1I	0.179	0.996	1.31	-0.606 (inactive)	-0.144	-0.969	-1.28	-0.238	-1.4	1.12	0.362	-2.02	-1.54	-1.11	0.214	-0.0928	-0.0362	-0.176	1.5	1.23
COCCOC(=O)N1C(=O)[C@@]2(c3cc(C#CCNC(N)=O)ccc31)[C@H](c1ccc(O)cc1)N1[C@H](c3ccccc3)[C@H](c3ccccc3)OC(=O)[C@H]1[C@@H]2C(=O)N1CCCCCCC1	1.08	0.614	0.356	-0.364 (inactive)	1.25	0.43	0.611	1.38	0.969	0.85	1.13	-0.768	0.817	-0.0989	-0.218	-0.0718	0.108	-0.559	0.774	0.413
[N-]=[N+]=NCc1ccccc1[C@@H]1OC(c2ccc(OCCCO)cc2)=N[C@]1(Cc1ccccc1)C(=O)N1CCOCC1	1.57	1.2	0.798	-0.962 (inactive)	1	1.29	0.0588	0.589	0.315	0.182	0.0452	-2.03	0.343	1.93	1.05	0.141	0.26	1.9	3.31	1.62
[N-]=[N+]=NCc1ccccc1C[C@]1(C(=O)NCc2ccccc2)N=C(c2ccc(OCCCO)cc2)O[C@H]1c1ccccc1N=[N+]=[N-]	1.3	0.658	1.09	0.00592 (inactive)	0.856	1.12	-0.463	0.188	-0.678	-0.222	0.878	-2.05	-0.612	1.35	0.743	0.0068	0.162	-0.716	0.855	0.947
COc1ccc(-c2ccc3c(n2)CCCN3CC(O)CN2CCCc3nc(C)c(C)cc32)cc1 (stereo not given)	0.879	0.323	0.386	-0.155 (inactive)	0.817	0.871	0.691	0.995	1.39	1.6	1.02	-0.578	0.728	0.0025	-0.636	0.459	0.699	0.667	0.833	2.05
C=CCC(OC(C)=O)[C@@H]1[C@@H](N(Cc2cc3ccccc3o2)C(=O)Cc2ccc(F)cc2)c2cc(OCCCO)ccc2N1C(=O)Cc1ccc(OC)cc1 (stereo not given in full)	-0.144	-0.361	0.102	-0.844 (inactive)	0.0509	-1.17	-0.239	-0.0882	-0.191	0.772	-1.07	-1.14	-0.0691	-0.481	-0.435	-0.236	0.14	0.0234	0.158	0.286
CC[C@@H](c1ccccc1)n1c(=O)n2n(c1=O)[C@H]1[C@H](O)[C@@H]3O[C@@H]3C(=NOCC(C)C)[C@H]1CC2	0.315	-0.187	-0.532	1.26 (inactive)	-0.0238	0.0344	0.143	0.227	0.202	-0.0597	0.284	-2.11	0.143	-0.0128	-0.178	-0.12	-0.14	-0.407	0.107	-0.088
CC(=O)OC[C@H]1O[C@H](CCON=C(C)CCC(=O)OC[C@H]2O[C@H](C#Cc3ccccc3)C=C[C@@H]2Oc2ccc(C)cc2)C=C[C@@H]1OC(C)=O	0.825	-0.304	-0.632	-0.35 (inactive)	0.167	-0.219	0.259	0.521	0.495	0.659	-0.187	-0.0572	0.977	-0.367	-0.5	-0.131	-0.138	-0.423	0.245	1.24
COC(=O)[C@H](C)NC(=O)CCC1CC(OC(=O)NCCc2ccc(F)cc2)CC2(CCCC(COC(=O)NCCc3ccc(Cl)cc3)O2)O1 (stereo not given in full)	0.316	0.0144	-0.615	-0.137 (inactive)	1.07	0.987	0.344	1.29	1.05	0.0063	1.29	-0.0845	1.2	0.922	0.232	-0.224	-0.138	-0.299	0.428	0.763
C[C@@H]1C=CCC(=O)OC[C@H](C)C(=O)N2CCC[C@H]2C(=O)OC1	1.12	-0.457	-0.769	-0.479 (inactive)	0.825	1.21	1.26	0.829	2.21	-1.04	0.685	-1.06	0.851	-0.725	-1.26	-0.22	0.0188	0.0419	0.96	-0.285
COc1ccc(O[C@H]2C=C[C@@H](c3ccccc3)O[C@@H]2COC(=O)CCC(C)=NOC(C)CN2CCCCc3nc(C)c(C)cc32)cc1 (stereo not given in full)	1.42	-0.0789	0.208	-0.665 (inactive)	-0.154	-0.86	-0.457	-0.106	-0.0649	1.36	0.36	-0.239	-0.106	-0.959	-0.203	-0.157	-0.138	-0.158	0.168	-0.47
